For some of these results: Measured potencies and affinities stand elsewhere.
Assays:
Design in all cases: scale not given: direction of the effect not stated beside the values
[1] = target: Protein translocase subunit SecA (Escherichia coli (strain K12)) (UniProt P10408); test: Assay to Identify E. coli SecA ATPase Inhibitors; assay type: functional; details: 30 µM
[2] = target: T1, Ubiquitin-activating enzyme e1, putative (Leishmania donovani (strain BPK282A1)) (UniProt E9BSI1); test: Leishmania donovani Ubiquitin Activating Enzyme (LdE1); assay type: functional; details: 30 µM
T1 sequence (whole entry): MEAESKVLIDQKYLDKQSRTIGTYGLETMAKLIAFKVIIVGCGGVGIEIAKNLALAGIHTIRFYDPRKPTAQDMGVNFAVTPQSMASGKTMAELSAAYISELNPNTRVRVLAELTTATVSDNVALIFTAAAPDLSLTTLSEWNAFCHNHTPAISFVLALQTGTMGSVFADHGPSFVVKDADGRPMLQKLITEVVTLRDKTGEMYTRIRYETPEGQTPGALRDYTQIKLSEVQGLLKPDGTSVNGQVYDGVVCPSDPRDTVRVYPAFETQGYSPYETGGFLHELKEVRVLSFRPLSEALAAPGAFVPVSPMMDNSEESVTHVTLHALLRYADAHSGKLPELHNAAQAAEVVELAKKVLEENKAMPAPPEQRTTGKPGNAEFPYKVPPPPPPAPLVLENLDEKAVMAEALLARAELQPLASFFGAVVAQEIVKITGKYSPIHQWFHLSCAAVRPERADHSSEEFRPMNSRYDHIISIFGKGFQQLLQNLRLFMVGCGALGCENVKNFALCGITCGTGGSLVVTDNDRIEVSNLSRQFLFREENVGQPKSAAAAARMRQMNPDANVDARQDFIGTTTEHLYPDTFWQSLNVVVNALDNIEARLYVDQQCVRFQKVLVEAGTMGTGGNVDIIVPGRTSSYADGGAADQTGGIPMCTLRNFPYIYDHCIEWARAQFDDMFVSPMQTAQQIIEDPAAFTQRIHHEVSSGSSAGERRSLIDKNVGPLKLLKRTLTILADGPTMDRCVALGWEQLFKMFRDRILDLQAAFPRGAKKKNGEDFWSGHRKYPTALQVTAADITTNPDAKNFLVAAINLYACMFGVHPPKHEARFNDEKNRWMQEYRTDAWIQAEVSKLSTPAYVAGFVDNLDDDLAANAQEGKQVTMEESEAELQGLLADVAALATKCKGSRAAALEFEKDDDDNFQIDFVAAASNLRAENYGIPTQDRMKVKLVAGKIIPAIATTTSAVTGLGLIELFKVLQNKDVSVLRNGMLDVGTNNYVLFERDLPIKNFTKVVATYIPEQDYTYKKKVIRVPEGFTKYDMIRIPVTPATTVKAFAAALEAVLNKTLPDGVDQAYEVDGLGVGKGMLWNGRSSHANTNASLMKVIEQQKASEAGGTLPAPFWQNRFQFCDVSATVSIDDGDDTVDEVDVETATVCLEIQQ

[3] = target: AMP-activated protein kinase, AMPK (Homo sapiens) (UniProt P54646+O43741+P54619+Q9UGJ0+Q9Y478+Q13131+Q9UGI9); test: AMP-dependent Kinase enzyme assay. An in vitro enzyme assay that detects ADP turnover that is directly proportional to AMPK activity. This uses naive AMPK that is activated during the assay with MK-8722; assay type: functional; details: 30 µM
[4] = target: Sialic acid-binding Ig-like lectin 9 (Homo sapiens) (UniProt Q9Y336); test: Hs-Siglec9 ALPHAscreen SOP 20170721; details: 10 µM
Sequence of Sialic acid-binding Ig-like lectin 9 (Homo sapiens) (Q9Y336 whole entry): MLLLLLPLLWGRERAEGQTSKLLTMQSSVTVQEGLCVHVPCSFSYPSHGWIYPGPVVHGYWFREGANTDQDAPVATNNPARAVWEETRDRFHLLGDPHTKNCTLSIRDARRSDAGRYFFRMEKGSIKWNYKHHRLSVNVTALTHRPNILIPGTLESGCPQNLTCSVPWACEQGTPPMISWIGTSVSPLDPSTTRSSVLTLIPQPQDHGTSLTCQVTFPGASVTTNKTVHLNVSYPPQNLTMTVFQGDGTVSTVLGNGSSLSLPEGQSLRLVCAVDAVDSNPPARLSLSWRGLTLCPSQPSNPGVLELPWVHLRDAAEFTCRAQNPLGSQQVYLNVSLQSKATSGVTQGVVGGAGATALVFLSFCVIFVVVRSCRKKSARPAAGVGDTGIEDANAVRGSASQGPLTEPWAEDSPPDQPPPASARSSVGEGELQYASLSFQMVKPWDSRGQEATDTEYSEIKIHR

Trypanosoma cruzi = test: Trypanosoma cruzi phosphomannomutase and mannose-1-phosphate guanylyltransferase assay; assay type: functional; details: 10 µM
[5] = target: T2, Arginase-2, mitochondrial (Homo sapiens) (UniProt P78540); test: in vitro enzyme assay to detect the production of urea directly proportional to the activity of Arginase II; assay type: functional; details: 33.3 µM; also: in the data most compounds retested in dose-response had high values
T2 sequence (whole entry): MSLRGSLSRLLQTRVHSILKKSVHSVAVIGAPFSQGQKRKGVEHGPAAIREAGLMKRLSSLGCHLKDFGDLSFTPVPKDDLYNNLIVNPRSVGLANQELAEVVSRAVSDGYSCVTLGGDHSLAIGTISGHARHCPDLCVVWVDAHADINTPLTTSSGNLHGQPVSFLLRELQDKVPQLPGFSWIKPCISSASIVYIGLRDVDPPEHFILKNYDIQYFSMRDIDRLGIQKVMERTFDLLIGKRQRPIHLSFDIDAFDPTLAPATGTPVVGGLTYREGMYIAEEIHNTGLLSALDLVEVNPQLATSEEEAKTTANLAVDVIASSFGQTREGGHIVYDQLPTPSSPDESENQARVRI

[6] = target: T3, Proteasome subunit beta (Trypanosoma cruzi) (UniProt O96673); test: Trypanosoma cruzi proteasome chymotrypsin-like activity (TcProtChymo) assay.; also: in the data most compounds retested in dose-response had high values; assay type: functional; details: 9.37 µM
T3 sequence (whole entry): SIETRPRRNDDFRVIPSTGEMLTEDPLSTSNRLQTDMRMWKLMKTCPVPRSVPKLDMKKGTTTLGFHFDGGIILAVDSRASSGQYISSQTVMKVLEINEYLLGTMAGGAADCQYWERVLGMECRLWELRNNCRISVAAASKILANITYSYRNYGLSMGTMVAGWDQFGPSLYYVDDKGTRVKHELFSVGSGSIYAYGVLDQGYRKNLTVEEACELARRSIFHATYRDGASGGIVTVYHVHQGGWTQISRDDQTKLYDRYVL

Homo sapiens = organism: Homo sapiens; test: To identify inhibition of the IFN signalling (Jak-Stat) pathway via expression of an eGFP reporter gene under the control of an IFN-stimulated response element (ISRE) containing MxA promoter.; assay type: functional; details: 30 µM
[7] = target: T4, Tyrosyl-tRNA synthetase, putative (Trypanosoma cruzi (strain CL Brener)) (UniProt Q4DSP6); test: Trypanosoma cruzi tyrosyl tRNA synthetase (TcYRS) _High Tyrosine SOP; assay type: functional; details: 30 µM; also: in the data most compounds retested in dose-response had high values
T4 sequence (whole entry): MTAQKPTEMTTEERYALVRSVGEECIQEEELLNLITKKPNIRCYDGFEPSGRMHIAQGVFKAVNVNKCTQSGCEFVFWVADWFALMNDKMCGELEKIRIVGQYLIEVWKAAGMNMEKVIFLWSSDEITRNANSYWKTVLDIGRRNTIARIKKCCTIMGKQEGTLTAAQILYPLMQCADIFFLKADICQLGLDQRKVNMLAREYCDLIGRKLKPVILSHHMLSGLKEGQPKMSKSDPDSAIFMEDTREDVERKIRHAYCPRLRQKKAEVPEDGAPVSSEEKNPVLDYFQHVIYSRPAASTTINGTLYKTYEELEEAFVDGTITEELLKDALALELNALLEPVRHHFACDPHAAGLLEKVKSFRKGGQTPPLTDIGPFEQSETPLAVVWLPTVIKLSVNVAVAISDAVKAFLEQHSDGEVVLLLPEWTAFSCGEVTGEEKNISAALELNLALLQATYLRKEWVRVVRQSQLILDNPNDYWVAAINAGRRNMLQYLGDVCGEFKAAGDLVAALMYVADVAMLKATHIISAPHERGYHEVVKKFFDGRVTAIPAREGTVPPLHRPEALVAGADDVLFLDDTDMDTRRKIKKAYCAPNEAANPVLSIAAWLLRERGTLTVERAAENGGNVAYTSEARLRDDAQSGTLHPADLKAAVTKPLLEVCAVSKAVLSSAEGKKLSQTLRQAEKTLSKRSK

[8] = target: T4, Tyrosyl-tRNA synthetase, putative (Trypanosoma cruzi (strain CL Brener)); test: Trypanosoma cruzi tyrosyl tRNA synthetase (TcYRS) SOP; assay type: functional; details: 30 µM
[9] = target: Chromo domain-containing protein 1 (Saccharomyces cerevisiae (strain ATCC 204508 / S288c) (Baker's yeast)) (UniProt P32657); test: ScCHD-1 Enzyme Inhibition Assay; assay type: functional; details: 30 µM; also: in the data most compounds retested in dose-response had high values
Sequence of Chromo domain-containing protein 1 (Saccharomyces cerevisiae (strain ATCC 204508 / S288c) (Baker's yeast)) (P32657 whole entry, the tested form may be a part): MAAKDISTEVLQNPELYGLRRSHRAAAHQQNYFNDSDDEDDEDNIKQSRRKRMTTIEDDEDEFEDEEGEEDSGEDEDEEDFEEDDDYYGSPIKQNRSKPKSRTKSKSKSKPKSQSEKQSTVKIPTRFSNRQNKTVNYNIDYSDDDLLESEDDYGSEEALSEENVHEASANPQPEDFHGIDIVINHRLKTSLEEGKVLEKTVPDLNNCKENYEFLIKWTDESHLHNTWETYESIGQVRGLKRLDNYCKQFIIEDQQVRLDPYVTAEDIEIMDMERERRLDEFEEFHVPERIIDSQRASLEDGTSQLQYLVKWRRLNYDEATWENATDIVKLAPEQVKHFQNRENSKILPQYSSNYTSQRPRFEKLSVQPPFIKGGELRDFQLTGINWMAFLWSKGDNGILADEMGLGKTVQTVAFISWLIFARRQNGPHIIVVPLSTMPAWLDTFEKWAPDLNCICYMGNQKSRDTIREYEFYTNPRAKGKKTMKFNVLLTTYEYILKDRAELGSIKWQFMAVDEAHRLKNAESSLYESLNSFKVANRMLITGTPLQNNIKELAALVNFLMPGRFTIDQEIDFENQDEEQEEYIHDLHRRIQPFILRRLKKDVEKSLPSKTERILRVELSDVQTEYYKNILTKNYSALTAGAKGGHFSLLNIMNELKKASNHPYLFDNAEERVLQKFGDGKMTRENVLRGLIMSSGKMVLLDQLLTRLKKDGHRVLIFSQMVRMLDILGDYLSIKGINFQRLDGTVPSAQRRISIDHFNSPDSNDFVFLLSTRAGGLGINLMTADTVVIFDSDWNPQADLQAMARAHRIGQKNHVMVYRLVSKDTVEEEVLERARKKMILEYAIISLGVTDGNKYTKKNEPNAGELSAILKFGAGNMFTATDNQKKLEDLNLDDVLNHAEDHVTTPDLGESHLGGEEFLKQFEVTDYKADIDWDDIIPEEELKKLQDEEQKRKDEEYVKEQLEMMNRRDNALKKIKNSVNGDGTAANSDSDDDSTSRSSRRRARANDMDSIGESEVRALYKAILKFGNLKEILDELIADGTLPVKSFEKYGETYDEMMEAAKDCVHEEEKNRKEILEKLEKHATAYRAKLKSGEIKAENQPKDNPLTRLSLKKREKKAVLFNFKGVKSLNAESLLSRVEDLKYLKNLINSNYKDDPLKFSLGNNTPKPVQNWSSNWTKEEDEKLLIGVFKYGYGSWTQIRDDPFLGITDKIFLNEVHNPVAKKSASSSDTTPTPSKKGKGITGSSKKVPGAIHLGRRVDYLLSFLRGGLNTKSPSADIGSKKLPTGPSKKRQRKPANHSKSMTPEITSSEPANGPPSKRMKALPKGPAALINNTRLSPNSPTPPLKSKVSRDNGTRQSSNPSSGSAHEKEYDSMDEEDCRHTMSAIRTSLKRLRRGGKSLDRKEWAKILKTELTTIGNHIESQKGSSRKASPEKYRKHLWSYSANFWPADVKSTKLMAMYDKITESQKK

Sequence of Protein translocase subunit SecA (Escherichia coli (strain K12)) (P10408 whole entry): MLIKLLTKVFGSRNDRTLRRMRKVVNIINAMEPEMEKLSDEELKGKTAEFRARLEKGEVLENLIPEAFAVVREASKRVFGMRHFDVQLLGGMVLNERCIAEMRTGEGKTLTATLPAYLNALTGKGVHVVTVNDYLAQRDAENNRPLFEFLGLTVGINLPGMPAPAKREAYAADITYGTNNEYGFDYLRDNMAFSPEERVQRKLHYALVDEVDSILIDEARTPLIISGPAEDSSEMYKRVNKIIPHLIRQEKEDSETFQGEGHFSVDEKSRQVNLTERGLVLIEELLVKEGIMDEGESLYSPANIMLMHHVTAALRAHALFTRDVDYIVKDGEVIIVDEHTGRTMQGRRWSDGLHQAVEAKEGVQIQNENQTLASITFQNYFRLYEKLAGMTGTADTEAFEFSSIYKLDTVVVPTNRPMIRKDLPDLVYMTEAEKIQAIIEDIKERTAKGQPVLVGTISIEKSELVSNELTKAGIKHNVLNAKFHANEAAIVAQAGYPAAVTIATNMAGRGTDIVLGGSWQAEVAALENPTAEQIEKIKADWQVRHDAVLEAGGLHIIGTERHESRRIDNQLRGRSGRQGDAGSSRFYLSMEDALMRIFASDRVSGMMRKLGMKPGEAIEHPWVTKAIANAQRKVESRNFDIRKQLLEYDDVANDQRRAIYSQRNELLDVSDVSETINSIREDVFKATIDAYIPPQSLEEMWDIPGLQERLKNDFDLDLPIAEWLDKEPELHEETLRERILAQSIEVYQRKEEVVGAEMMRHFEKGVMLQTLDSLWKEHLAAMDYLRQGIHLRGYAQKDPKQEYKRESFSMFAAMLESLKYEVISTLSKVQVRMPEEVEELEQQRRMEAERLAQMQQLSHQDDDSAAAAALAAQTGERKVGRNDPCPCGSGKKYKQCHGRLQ

Row | SMILES | Percent Effect [1] [%] | Percent Effect [2] [%] | Percent Effect [3] [%] | Percent Effect [4] [%] | Percent Effect (Trypanosoma cruzi) [%] | Percent Effect [5] [%] | Percent Effect [6] [%] | Percent Effect (Homo sapiens) [%] | Percent Effect [7] [%] | Percent Effect [8] [%] | Percent Effect [9] [%]
1 | COc1ccccc1N1CCC(CNCc2cccc(C#N)c2)C1 (stereo not given) | -2.81 | 8.11 | 9.38 | -7.09 | 3.11 | -8.82 | 17.3 | -10.4 | 13.3 | 18.5 | 10.3
2 | Cc1cc(C)n(CC2CCCN2C(=O)c2c[nH]c3ncccc23)n1 (stereo not given) | -3.09 | -2.7 | 10.7 | 5.96 | -4.18 | 4.99 | -3.05 | 24.1 | -0.99 | -6.1 | 12.6
3 | O=C(C1CCOCC1)N1CCC2(CC1)CC(Oc1ccccc1)CO2 (stereo not given) | 0.293 | 8.22 | -6.45 | 5.89 | 0.595 | -5.59 | 7.28 | 14.1 | 6.25 | 16.1 | -0.343
4 | CN1CCC(CCNC(=O)c2ccc(N(C)S(C)(=O)=O)cc2Cl)CC1 | -4.43 | -10.4 | -1.14 | 0.479 | -3.44 | 29 | 6.16 | -1.88 | 0 | -3.7 | 2.38
5 | Cn1nccc1-c1ccc2nc(C3CCN(CCO)CC3)nn2c1 | -3.12 | 13.3 | 0.376 | 3.71 | 1.35 | -54.7 | 13.5 | 3.01 | 5.21 | 22.5 | -7.82
6 | CN(Cc1cccc(F)c1)C(=O)CN1CCCC1CCc1ccccc1 (stereo not given) | -3.56 | -7.79 | 2.67 | 4.42 | 3.44 | -1.38 | 2 | -5.85 | 1.07 | -3.7 | 113
7 | CCN(Cc1ccc2c(c1)OCCO2)C(=O)NCc1cc[nH]n1 | -2.19 | 15.6 | 1.3 | 2.08 | -2.06 | 1.47 | 7.03 | -7.15 | 5.71 | 11.8 | -19.3
8 | Cc1cc(C2CCCN(CCCNS(C)(=O)=O)C2)n[nH]1 (stereo not given) | -3.61 | 2.53 | -4.24 | 13.7 | -0.283 | -2.66 | -2.7 | -2.96 | 5.42 | 3.8 | -0.769
9 | NC(=O)NCC1CCCCN1C(=O)c1cccc(C(F)(F)F)c1 (stereo not given) | -6.54 | 21.1 | -2.74 | 13.3 | 4.95 | -6.47 | 2.79 | -1.19 | 5.42 | 16.1 | -9.06
10 | O=C([C@H]1CCCO1)N1CCc2ncnc(NC3CC3)c2CC1 | 1.86 | 0 | -0.252 | -2.06 | -5.47 | 5 | 12.4 | 3.34 | 9.9 | 13.4 | -4.91
11 | Cc1nnc(C2Cc3ccccc3CN2Cc2ncc(C(C)(C)C)o2)o1 (stereo not given) | -1.87 | 15.6 | 3.3 | -12.9 | -3.82 | -1.05 | 20.8 | 27.9 | 8.57 | 11.8 | -17.8
12 | CCc1nnc2n1CCN(C(=O)CN(C)Cc1ccccc1)C2 | -2.83 | 7.89 | -9.27 | 7.43 | 5.88 | 2.16 | 4.32 | -5.24 | 4.43 | 18.5 | -4.71
13 | Fc1cnc(N2CCn3cc(CNc4ccccn4)nc3C2)nc1 | 0.222 | -2.67 | 7.82 | 16.2 | -0.193 | -56.1 | 3.76 | 7.84 | -1.04 | -5 | -2.56
14 | Cc1cc(F)ccc1CN1CCC(O)(CN2CCCCC2)C1 (stereo not given) | -6.21 | 5.33 | -7.83 | 3.56 | -1.46 | -1.04 | 19.2 | -1.85 | 4.92 | 8.64 | -4.93
15 | O=C(Cn1ccc2ccc(Br)cc21)NCc1ccc(C(=O)O)cc1 | -2.06 | -5.26 | 4.18 | -0.116 | -7.69 | -3.55 | 9.88 | -5.25 | -10.6 | -13 | -4.34
16 | CCC(NC(=O)C1CCN(S(C)(=O)=O)CC1)c1ccc(OC)c(OC)c1 (stereo not given) | -2.12 | -2.6 | 3.25 | -1.28 | -1.48 | -5.52 | 11.2 | -4.52 | 3.23 | 1.24 | 3.51
17 | CCCn1[nH]cc/c1=N\C(=O)CN1CCCC1c1c(C)nn(C)c1C (stereo not given) | -4.29 | 2.7 | -27.7 | 15.7 | 7.45 | 6.81 | 3.78 | -0.266 | 3.45 | 13.6 | -10.6
18 | CC(C)(C)c1nc(CN2CCC(c3nc4cc(Cl)ccc4o3)CC2)no1 | 0.762 | 13.5 | 3.19 | 22.6 | 7.92 | 4.76 | 7.76 | 10.2 | 2.65 | 0 | -5.62
19 | COCc1ccccc1C(=O)NCCCN1CCCC1C(=O)N(C)C (stereo not given) | 0.173 | 8.22 | -7.48 | 6.16 | 2.94 | -2.27 | 15.8 | 13.9 | 3.23 | 12.5 | -6.47
20 | COc1ccc(Cl)cc1NCC(=O)NCCNc1cnccn1 | -3.85 | -5.41 | 2.13 | 13.2 | -2.17 | -2.4 | 3.96 | -1.56 | 4.43 | 13.6 | -3.88

— ChEMBL document CHEMBL3988442, “University of Dundee, Small-Polar-MMV Screening Library” (2021)
